From PubChem BioAssay AID434927 (Sanford-Burnham Center for Chemical Genomics, 2010)
Active and inactive are the calls of the source.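 The calls were made as follows: active = inhibition above about 23% in any of six single-dose repeats (limit read from the data); inactive = the rest.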

Biological target: Intestinal-type alkaline phosphatase (Homo sapiens) (UniProt P09923)
Assay: suppression of intestinal alkaline phosphatase activity – biochemical, luminescence, single concentration, uHTS hits, confirmation (AID 434927);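 also: plate controls were DMSO wells with enzyme for no effect and wells lacking enzyme for full effect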
Settings: purified human IAP, CDP-Star luminescence, 30 min; at 8.3 µM; hits give high values

Sequence of Intestinal-type alkaline phosphatase (Homo sapiens) (P09923 whole entry, looked up): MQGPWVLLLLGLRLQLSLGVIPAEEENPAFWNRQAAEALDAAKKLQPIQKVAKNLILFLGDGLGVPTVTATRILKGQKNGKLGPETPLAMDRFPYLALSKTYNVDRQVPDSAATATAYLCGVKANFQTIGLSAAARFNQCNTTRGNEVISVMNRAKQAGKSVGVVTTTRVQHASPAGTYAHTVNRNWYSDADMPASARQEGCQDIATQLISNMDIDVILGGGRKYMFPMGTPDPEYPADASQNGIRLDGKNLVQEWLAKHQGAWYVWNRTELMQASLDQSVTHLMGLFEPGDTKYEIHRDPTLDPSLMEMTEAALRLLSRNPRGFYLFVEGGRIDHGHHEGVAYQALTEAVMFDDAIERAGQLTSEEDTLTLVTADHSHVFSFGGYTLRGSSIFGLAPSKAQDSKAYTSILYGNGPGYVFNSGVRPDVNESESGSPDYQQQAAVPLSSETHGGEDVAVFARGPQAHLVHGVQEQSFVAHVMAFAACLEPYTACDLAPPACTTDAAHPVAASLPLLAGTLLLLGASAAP

SMILES	inhibition
c1ccc(CSCCc2ccncc2)cc1	-33.2% (inactive)
Cc1ccc(-c2cc(C(=O)N/N=C/c3ccccc3O)n[nH]2)o1	39.3% (active)
O=C(CCNS(=O)(=O)c1ccccc1C(F)(F)F)NNC(=O)c1csc(N2CCOCC2)n1	0.0741% (inactive)
COc1ccc(CC2CC(=O)N(c3ccc(C)cc3)C2=O)cc1 (centres undefined)	23.2% (active)
O=C(CN1CCN(C(=O)N2CCCCC2)CC1)Nc1ccc(F)cc1	-97.3% (inactive)
c1ccc(-c2nnc(CN3CCC4(CC3)OCCO4)o2)cc1	29.7% (active)
O=C1Nc2ccc(Br)cc2C12NNc1ccccc1O2 (centres undefined)	35% (active)
NC(=O)c1ccc(NC(=O)C2CCCC2)cc1	-40.2% (inactive)
CN(CC(=O)Nc1ccccc1F)CC(=O)Nc1ccc(F)c(F)c1F	51.6% (active)
COc1cc(Cl)ccc1OCc1cc(C(=O)N2CCCCCCC2)no1	34.5% (active)
CCOCCCNC(=O)CCC(=O)NNc1nc2ccccc2c2nc(-c3ccccc3)nn12	48.4% (active)
O=C1Nc2ccccc2/C1=N\N=C\c1ccc(O)c(O)c1	61.5% (active)
Cc1cc(C)cc(OCC(=O)NNC(=O)c2cc(C)[nH]n2)c1	-94.6% (inactive)
O=C(O)C1OC(Oc2c(-c3ccc(O)c(O)c3)oc3cc(O)cc(O)c3c2=O)C(O)C(O)C1O (centres undefined)	32.1% (active)
O=c1c2cc(O)c(O)cc2oc2cc(O)c(C3OC(CO)C(O)C(O)C3O)c(O)c12 (centres undefined)	-148% (inactive)
Oc1ccc(N=Nc2c(O)ccc3ccccc23)cc1	-91.9% (inactive)
CCc1ccc(/C=N/Nc2ncnc3nc[nH]c23)cc1	33.8% (active)

SMILES	inhibition
CC(C)Oc1ccc(CCC(=O)NNC(=S)NCc2ccccc2)cc1	46.5% (active)
C=CCN1C(=O)/C(=C\C=C2\N(C)c3ccccc3C2(C)C)SC1=S	-267% (inactive)
COC(=O)c1ccccc1-c1c2ccc(=N)cc-2oc2cc(N)ccc12	34.6% (active)
Cc1ccc(S(=O)(=O)NCCC(=O)NNC(=O)COc2ccc(Br)cc2)cc1C	41% (active)
CC(C)Oc1ccc(C(=O)Nc2ncn[nH]2)cc1	-64.7% (inactive)
O=C(Cc1ccc(Cl)c(Cl)c1)NNC(=S)NCC1CCCO1 (centres undefined)	-97.6% (inactive)
Cc1nc2c3ccccc3nc(NNC(=O)CCC(=O)N3CCCC(C)C3)n2n1 (centres undefined)	-41.6% (inactive)
O=C(N/N=C/c1c(O)ccc2ccccc12)c1[nH]ncc1Br	42.8% (active)
Cc1[nH]n(-c2nc(-c3ccccc3F)cc(=O)[nH]2)c(=O)c1CCO	-39.7% (inactive)
C[C@@H](NC(=O)c1[nH]cnc1C(=O)Nc1ccon1)c1ccccc1	-80% (inactive)
O=C(/C=C/c1ccc(O)cc1)c1ccc(NC2=C(N3CCCCC3)C(=O)c3ccccc3C2=O)cc1	-0.00319% (inactive)
Cc1nc2c3ccccc3nc(NNC(=O)CCC(=O)NCCN3CCN(c4ccccc4)CC3)n2n1	-97.4% (inactive)
Cc1cc2cc3c(cc2nc1SCC(=O)Nc1nc(C)c(C)s1)OCO3	43.9% (active)
CCOc1ccc(NC(=O)CSc2nncn2C)cc1	-83.5% (inactive)
O=C(NN1C(=O)CSC1=S)C(=O)NN1C(=O)CSC1=S	73.8% (active)
Cc1ccc(NC(=O)NNC(=O)c2cc3ccccc3cc2O)cc1	-69.5% (inactive)
CCC(C)(C)C1CCc2[nH]nc(C(=O)N/N=C(\C)c3ccco3)c2C1 (centres undefined)	62.7% (active)
